This passage reports Percent Effect results from ChEMBL document CHEMBL3988442, “University of Dundee, Small-Polar-MMV Screening Library” (2021).

Values joined by “and” are separate entries in the source; they are usually repeats but may differ in a detail not shown here. Equal entries are not always repeated. For some of these results: Measured potencies and affinities stand elsewhere.

What all share (design): scale not given: direction of the effect not stated beside the values
Experiment [1] deals with Protein translocase subunit SecA (Escherichia coli (strain K12)) (UniProt P10408). Put plainly: Assay to Identify E. coli SecA ATPase Inhibitors. It is filed as functional. As to conditions: 30 µM.
Sequence of Protein translocase subunit SecA (Escherichia coli (strain K12)) (P10408 whole entry): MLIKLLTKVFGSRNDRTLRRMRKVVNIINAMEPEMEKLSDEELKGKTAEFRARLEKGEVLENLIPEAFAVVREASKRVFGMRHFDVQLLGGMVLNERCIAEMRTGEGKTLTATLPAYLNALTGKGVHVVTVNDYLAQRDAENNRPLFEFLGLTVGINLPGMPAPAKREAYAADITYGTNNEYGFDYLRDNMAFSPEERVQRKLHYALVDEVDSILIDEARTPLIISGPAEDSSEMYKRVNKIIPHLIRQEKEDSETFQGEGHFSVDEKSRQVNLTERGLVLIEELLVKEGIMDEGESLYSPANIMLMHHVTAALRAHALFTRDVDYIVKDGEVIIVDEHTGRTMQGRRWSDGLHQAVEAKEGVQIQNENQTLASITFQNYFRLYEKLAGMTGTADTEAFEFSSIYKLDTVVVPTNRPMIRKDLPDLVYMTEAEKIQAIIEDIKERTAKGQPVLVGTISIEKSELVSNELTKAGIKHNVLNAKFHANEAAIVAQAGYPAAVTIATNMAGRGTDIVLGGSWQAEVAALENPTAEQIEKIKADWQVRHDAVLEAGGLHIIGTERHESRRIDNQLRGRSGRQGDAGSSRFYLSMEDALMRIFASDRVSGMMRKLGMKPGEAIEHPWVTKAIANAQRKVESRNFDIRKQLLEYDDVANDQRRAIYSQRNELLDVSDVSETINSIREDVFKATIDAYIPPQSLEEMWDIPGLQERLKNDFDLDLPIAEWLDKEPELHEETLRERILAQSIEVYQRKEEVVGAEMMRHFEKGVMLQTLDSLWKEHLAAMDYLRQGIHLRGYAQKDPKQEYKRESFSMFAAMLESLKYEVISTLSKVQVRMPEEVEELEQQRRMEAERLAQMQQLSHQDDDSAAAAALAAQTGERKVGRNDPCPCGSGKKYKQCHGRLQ
The target of experiment [2] is T1, Ubiquitin-activating enzyme e1, putative (Leishmania donovani (strain BPK282A1)) (UniProt E9BSI1).
T1 sequence (whole entry): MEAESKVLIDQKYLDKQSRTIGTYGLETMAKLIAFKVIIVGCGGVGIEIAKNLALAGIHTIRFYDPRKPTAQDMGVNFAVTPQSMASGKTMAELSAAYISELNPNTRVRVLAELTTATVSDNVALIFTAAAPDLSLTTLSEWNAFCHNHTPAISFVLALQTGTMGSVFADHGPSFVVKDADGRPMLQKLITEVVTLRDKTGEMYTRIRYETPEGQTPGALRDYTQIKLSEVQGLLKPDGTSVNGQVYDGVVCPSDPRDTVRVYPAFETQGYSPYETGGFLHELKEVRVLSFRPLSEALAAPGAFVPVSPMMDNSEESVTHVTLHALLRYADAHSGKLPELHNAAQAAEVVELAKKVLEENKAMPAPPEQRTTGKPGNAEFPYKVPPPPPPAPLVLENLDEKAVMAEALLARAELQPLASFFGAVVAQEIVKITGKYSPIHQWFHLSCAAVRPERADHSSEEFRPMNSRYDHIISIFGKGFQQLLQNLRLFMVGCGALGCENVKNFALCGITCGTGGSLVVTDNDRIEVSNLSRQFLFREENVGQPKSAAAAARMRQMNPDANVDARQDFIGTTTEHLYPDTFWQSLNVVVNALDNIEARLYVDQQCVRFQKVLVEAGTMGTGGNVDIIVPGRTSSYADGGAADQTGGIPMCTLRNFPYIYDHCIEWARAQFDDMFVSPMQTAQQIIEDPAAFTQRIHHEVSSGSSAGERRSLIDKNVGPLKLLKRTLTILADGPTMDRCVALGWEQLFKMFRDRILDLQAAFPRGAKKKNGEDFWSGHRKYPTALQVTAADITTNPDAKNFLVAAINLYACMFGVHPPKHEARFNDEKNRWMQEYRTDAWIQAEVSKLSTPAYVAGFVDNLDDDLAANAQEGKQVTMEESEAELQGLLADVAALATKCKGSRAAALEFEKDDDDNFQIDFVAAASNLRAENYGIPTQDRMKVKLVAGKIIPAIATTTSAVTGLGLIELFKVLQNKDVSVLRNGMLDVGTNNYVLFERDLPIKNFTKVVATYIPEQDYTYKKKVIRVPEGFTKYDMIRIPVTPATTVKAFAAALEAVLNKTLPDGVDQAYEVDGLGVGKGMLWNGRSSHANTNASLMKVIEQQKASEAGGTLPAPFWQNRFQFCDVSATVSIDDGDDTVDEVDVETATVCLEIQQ
The experiment can be described thus: Leishmania donovani Ubiquitin Activating Enzyme (LdE1). It is filed as functional. As to conditions: 30 µM.

For experiment [3], the target named is AMP-activated protein kinase, AMPK (Homo sapiens) (UniProt P54646+O43741+P54619+Q9UGJ0+Q9Y478+Q13131+Q9UGI9). Put plainly: AMP-dependent Kinase enzyme assay. An in vitro enzyme assay that detects ADP turnover that is directly proportional to AMPK activity. This uses naive AMPK that is activated during the assay with MK-8722. As to conditions: 30 µM. In kind it is functional.

Experiment [4] has as its target Sialic acid-binding Ig-like lectin 9 (Homo sapiens) (UniProt Q9Y336). Put plainly: Hs-Siglec9 ALPHAscreen SOP 20170721. As to conditions: 10 µM. Background: Alpha assays give light when donor and acceptor beads are brought close together.
The next experiment relates to Trypanosoma cruzi. Put plainly: Trypanosoma cruzi phosphomannomutase and mannose-1-phosphate guanylyltransferase assay. As to conditions: 10 µM. It is filed as functional.
For experiment [5], the target named is T2, Arginase-2, mitochondrial (Homo sapiens) (UniProt P78540).
T2 sequence (whole entry): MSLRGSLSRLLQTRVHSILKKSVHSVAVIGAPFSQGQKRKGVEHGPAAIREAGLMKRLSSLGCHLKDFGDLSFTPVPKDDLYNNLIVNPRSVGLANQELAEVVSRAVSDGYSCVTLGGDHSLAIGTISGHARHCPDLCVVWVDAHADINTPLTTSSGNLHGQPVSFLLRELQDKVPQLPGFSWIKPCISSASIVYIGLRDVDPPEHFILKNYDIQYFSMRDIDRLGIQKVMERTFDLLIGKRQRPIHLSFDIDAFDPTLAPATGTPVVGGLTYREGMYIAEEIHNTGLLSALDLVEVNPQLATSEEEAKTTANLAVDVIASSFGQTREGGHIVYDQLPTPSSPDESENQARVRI
Put plainly: in vitro enzyme assay to detect the production of urea directly proportional to the activity of Arginase II. Also: in the data most compounds retested in dose-response had high values. In kind it is functional. As to conditions: 33.3 µM.

The target of experiment [6] is T3, Proteasome subunit beta (Trypanosoma cruzi) (UniProt O96673).
T3 sequence (whole entry): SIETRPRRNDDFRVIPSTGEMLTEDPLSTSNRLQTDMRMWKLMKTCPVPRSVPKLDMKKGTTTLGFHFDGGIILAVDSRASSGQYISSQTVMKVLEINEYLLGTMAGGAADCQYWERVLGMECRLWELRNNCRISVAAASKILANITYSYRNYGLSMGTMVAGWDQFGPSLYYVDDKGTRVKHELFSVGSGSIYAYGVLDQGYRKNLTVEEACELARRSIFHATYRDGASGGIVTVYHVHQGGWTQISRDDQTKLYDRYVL
The experiment can be described thus: Trypanosoma cruzi proteasome chymotrypsin-like activity (TcProtChymo) assay. Also: in the data most compounds retested in dose-response had high values. As to conditions: 9.37 µM. It is filed as functional.

Another experiment is filed under the species Homo sapiens. The experiment can be described thus: To identify inhibition of the IFN signalling (Jak-Stat) pathway via expression of an eGFP reporter gene under the control of an IFN-stimulated response element (ISRE) containing MxA promoter. It is filed as functional. As to conditions: 30 µM. A general note: A reporter such as luciferase makes a cellular process visible.

Experiment [7] addresses T4, Tyrosyl-tRNA synthetase, putative (Trypanosoma cruzi (strain CL Brener)) (UniProt Q4DSP6).
T4 sequence (whole entry): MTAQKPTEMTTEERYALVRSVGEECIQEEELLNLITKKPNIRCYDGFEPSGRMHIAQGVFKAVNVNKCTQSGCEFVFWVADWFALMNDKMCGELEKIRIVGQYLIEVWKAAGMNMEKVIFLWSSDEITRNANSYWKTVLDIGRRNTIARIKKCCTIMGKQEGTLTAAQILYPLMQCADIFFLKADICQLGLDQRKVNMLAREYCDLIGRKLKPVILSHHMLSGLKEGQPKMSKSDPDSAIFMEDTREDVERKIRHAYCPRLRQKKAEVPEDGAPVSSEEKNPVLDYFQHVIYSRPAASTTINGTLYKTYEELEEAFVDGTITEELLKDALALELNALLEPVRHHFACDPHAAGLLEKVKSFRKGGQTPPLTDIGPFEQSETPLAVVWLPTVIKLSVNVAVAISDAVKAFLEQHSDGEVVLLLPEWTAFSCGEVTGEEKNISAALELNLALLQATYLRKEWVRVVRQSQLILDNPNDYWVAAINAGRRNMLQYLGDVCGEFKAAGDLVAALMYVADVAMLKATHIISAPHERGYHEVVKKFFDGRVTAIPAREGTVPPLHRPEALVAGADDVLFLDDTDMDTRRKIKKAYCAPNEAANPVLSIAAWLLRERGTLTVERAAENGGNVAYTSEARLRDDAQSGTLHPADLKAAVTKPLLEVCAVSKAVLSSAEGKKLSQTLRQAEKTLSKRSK
The experiment can be described thus: Trypanosoma cruzi tyrosyl tRNA synthetase (TcYRS) _High Tyrosine SOP. Also: in the data most compounds retested in dose-response had high values. It is filed as functional. As to conditions: 30 µM.

Experiment [8] concerns the target T4, Tyrosyl-tRNA synthetase, putative (Trypanosoma cruzi (strain CL Brener)). The experiment can be described thus: Trypanosoma cruzi tyrosyl tRNA synthetase (TcYRS) SOP. It is filed as functional. As to conditions: 30 µM.
In experiment [9] the target is Chromo domain-containing protein 1 (Saccharomyces cerevisiae (strain ATCC 204508 / S288c) (Baker's yeast)) (UniProt P32657). Put plainly: ScCHD-1 Enzyme Inhibition Assay. Also: in the data most compounds retested in dose-response had high values. In kind it is functional. As to conditions: 30 µM.
Sequence of Chromo domain-containing protein 1 (Saccharomyces cerevisiae (strain ATCC 204508 / S288c) (Baker's yeast)) (P32657 whole entry, the tested form may be a part): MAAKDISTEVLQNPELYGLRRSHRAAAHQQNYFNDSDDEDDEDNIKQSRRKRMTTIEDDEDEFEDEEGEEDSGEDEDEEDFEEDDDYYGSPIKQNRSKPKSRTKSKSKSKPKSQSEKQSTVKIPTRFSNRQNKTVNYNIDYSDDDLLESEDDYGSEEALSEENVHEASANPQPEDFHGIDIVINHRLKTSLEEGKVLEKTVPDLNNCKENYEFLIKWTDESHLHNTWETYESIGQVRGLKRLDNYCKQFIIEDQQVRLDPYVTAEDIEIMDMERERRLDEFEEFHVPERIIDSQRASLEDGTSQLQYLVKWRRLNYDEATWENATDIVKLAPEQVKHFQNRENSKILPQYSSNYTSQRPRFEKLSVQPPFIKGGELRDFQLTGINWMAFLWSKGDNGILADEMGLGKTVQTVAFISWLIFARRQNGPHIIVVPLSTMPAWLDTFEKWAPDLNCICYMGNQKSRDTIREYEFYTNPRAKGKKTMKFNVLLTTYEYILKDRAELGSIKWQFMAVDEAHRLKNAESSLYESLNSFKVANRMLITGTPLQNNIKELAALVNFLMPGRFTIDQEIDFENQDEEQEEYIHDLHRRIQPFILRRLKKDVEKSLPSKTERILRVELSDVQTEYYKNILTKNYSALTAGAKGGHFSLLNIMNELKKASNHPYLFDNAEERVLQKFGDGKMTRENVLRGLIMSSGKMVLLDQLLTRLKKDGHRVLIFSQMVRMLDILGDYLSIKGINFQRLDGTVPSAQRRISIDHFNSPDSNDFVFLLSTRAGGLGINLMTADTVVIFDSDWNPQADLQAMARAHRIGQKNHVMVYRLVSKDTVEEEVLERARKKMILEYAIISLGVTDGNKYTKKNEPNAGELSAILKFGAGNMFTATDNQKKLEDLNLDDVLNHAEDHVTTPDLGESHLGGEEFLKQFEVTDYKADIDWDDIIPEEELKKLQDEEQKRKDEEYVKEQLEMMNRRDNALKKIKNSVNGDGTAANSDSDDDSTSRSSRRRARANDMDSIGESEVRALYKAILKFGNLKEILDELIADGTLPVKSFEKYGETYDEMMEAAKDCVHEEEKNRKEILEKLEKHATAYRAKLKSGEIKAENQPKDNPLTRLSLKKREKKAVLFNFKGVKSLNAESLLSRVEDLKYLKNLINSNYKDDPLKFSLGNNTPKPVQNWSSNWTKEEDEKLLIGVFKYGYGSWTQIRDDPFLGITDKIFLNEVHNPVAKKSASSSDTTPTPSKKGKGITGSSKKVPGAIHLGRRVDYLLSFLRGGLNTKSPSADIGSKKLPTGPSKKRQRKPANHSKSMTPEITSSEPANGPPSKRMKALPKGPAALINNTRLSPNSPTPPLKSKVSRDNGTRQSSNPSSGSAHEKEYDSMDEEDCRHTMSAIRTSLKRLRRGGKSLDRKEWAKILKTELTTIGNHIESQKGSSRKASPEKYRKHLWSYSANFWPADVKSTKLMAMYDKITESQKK
For a further experiment, the system named is N/A. The experiment can be described thus: Trypanosoma cruzi proteasome luciferase counter-screen. As to conditions: 9.37 µM. It is filed as functional.

Sequence of Sialic acid-binding Ig-like lectin 9 (Homo sapiens) (Q9Y336 whole entry): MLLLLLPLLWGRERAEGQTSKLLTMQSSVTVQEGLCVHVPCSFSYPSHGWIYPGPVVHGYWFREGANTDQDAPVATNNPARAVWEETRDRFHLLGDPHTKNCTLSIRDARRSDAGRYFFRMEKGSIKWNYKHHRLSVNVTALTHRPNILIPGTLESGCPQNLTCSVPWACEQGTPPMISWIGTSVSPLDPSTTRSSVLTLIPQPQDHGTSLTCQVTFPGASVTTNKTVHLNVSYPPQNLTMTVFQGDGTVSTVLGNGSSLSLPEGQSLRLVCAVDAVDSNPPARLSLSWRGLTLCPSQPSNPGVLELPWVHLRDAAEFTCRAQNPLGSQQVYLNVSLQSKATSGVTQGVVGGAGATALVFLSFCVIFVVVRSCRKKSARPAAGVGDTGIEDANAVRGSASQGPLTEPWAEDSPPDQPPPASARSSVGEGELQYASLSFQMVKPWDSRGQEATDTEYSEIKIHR

Turning to `O=C(NCc1ccccc1CN1CCC(O)CC1)Nc1cccnc1`, the Percent Effect is -1.42% in [1]; -5.41% in experiment [2]; -1.33% in experiment [3]; 2.18% in experiment [4]; 0.193% with Trypanosoma cruzi; 2.38% in experiment [5]. Moreover, the Percent Effect in experiment [6] was 8.79%; in the experiment filed under Homo sapiens, -8.19%; in [7], 1.59%; in experiment [8], -2.44%; in experiment [9] it was -1.85%.
For `c1cncc(OCc2noc3c2CN(Cc2ccoc2)CC3)c1`, the Percent Effect in experiment [1] is -1.69%; in experiment [2] it was 22.7%; in experiment [3], -8.08%; in [4] it was -0.376%; in the experiment on Trypanosoma cruzi it was 3.93%; in experiment [5], -2.99%. The Percent Effect in [6] was 22.7%; in the experiment listed under Homo sapiens, 8.21%; in [7], 5.29%; in experiment [8], 15.4%; in experiment [9] it was -11.2%.
With `Cc1cnn(CC2CCCN2C(=O)CCCc2nc(C)no2)c1` (configuration not stated), the Percent Effect in [1] is -1.89%; in experiment [2], 13.2%; in experiment [3] it was 1.65%; in experiment [4], -10.6%; in the experiment on Trypanosoma cruzi, -3.21%; in experiment [5] it was -3.55%. Further, the Percent Effect is 4.89% in [6]; 27.9% in the experiment filed under Homo sapiens; 1.06% in [7]; 10.4% in experiment [8]; -6.12% in [9].
In the case of `Cc1cc(C(=O)N2CCc3nnc(N)cc3C2)c(C)n1-c1cccnc1`, the Percent Effect in experiment [1] is -9.46%; in [2] it was -46.8%; in experiment [3] it was -58.5%; in experiment [4], 7.86%; with Trypanosoma cruzi, 0.923%; in experiment [5] it was -2.37%. Moreover, the Percent Effect is 33.5% and 37.5% and 48.3% in experiment [6]; 14.7% and 15.2% with N/A; 12.2% in the experiment filed under Homo sapiens; 9.38% in experiment [7]; 10.1% in experiment [8]; -5.27% in experiment [9].
On to `CN1CCc2cc(C(CNS(=O)(=O)c3cccs3)N3CCCC3)ccc21` (configuration not stated), for which the Percent Effect in [1] is -1.64%; in experiment [2], 13%; in experiment [3] it was 7.05%; in experiment [4] it was -7.92%; with Trypanosoma cruzi, -5.42%; in experiment [5], -9.68%. The Percent Effect in experiment [6] is 8.88%; in the experiment listed under Homo sapiens, 12.5%; in experiment [7], 0%; in experiment [8], 8.97%; in experiment [9], -8.44%.
Regarding `Cc1[nH]ccc1C(=O)Nc1cccc(CN2CCC(O)CC2)c1`, the Percent Effect in [1] is 0.333%; in experiment [2], 10.5%; in experiment [3], -2.05%; in experiment [4] it was -6.23%; in the experiment on Trypanosoma cruzi, -5.36%; in [5], -2.37%. In addition, the Percent Effect in [6] was 16.2%; in the experiment listed under Homo sapiens, 8.85%; in [7] it was 1.06%; in experiment [8], 10.4%; in experiment [9] it was -3.89%.
